Consider three compounds from ChEMBL document CHEMBL2218924, “A broad activity screen in support of a chemogenomic map for kinase signalling research and drug discovery” (Biochem J, 2013).

Experiment [1] has as its target Serine/threonine-protein kinase SIK1 (Homo sapiens) (UniProt P57059). The settings on record: at 10 µM.
For experiment [2], the target named is SRSF protein kinase 1 (Homo sapiens) (UniProt Q96SB4). The settings on record: at 1 µM.
Experiment [3] has the same target. The settings on record: at 10 µM.
The target in experiment [4] is SRSF protein kinase 2 (Homo sapiens) (UniProt P78362). The settings on record: at 1 µM.
SRSF protein kinase 2 (Homo sapiens), sequence (P78362 whole entry, looked up): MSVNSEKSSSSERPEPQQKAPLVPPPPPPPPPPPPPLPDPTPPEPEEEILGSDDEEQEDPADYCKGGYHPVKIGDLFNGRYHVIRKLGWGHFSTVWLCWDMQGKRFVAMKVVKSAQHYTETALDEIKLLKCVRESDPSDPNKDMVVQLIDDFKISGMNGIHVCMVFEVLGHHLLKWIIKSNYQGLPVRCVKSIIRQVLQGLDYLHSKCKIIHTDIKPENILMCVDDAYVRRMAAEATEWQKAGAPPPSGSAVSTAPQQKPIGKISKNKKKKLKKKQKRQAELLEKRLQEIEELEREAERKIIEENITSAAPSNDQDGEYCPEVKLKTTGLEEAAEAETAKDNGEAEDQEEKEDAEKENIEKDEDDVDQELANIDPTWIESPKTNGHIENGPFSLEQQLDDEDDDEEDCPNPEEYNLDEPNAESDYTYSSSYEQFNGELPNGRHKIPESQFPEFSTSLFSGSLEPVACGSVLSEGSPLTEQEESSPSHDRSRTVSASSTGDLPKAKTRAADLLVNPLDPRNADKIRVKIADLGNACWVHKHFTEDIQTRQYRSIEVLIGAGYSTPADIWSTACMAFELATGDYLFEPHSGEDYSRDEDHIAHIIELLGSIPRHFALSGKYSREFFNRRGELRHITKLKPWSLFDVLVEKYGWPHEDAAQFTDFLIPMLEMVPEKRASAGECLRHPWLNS
Experiment [5] shares this target. The settings on record: at 10 µM.
Experiment [6] addresses Serine/threonine-protein kinase 33 (Homo sapiens) (UniProt Q9BYT3). The settings on record: at 1 µM.
Experiment [7] shares this target. The settings on record: at 10 µM.
The target in experiment [8] is Serine/threonine-protein kinase PLK2 (Homo sapiens) (UniProt Q9NYY3). The settings on record: at 1 µM.
Serine/threonine-protein kinase PLK2 (Homo sapiens), sequence (Q9NYY3 whole entry, looked up): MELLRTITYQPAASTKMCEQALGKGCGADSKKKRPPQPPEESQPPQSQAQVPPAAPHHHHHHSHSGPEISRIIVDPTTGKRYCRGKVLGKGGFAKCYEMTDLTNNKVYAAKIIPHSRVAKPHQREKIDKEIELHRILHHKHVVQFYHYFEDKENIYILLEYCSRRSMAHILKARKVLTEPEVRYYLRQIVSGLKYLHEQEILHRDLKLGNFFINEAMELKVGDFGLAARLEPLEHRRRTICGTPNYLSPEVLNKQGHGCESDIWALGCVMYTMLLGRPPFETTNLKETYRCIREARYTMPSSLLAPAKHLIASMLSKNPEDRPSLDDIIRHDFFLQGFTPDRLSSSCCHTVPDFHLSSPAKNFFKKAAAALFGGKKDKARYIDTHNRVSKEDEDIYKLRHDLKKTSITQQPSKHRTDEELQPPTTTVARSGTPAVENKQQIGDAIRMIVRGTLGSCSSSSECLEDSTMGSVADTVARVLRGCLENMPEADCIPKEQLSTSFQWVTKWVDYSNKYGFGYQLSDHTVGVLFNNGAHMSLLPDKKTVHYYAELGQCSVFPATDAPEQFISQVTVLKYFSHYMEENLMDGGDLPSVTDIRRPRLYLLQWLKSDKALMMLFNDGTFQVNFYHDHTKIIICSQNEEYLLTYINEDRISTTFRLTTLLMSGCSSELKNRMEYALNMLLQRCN
Experiment [9] has the same target. The settings on record: at 10 µM.
Experiment [10] has as its target T1, Mitogen-activated protein kinase kinase kinase 7 (Homo sapiens) (UniProt O43318).
T1 sequence (whole entry): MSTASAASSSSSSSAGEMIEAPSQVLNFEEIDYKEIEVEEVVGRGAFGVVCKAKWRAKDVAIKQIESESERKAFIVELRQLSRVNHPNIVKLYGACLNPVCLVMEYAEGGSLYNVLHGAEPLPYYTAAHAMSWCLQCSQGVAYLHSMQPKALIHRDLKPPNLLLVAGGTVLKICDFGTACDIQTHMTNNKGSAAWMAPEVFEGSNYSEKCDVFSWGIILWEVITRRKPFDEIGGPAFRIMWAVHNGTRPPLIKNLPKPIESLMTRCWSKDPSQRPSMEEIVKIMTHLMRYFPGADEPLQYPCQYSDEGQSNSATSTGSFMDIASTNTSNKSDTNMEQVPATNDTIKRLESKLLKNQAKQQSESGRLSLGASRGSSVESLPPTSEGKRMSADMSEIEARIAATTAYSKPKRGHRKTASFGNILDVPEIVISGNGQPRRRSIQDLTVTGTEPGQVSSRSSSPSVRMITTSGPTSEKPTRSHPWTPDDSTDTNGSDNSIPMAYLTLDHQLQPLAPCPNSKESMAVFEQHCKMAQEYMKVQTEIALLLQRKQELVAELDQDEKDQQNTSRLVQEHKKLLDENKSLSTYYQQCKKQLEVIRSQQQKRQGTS
The settings on record: at 1 µM.

Experiment [11] addresses T1, Mitogen-activated protein kinase kinase kinase 7 (Homo sapiens). The settings on record: at 10 µM.
The target in experiment [12] is T2, Serine/threonine-protein kinase TAO1 (Homo sapiens) (UniProt Q7L7X3).
T2 sequence (whole entry): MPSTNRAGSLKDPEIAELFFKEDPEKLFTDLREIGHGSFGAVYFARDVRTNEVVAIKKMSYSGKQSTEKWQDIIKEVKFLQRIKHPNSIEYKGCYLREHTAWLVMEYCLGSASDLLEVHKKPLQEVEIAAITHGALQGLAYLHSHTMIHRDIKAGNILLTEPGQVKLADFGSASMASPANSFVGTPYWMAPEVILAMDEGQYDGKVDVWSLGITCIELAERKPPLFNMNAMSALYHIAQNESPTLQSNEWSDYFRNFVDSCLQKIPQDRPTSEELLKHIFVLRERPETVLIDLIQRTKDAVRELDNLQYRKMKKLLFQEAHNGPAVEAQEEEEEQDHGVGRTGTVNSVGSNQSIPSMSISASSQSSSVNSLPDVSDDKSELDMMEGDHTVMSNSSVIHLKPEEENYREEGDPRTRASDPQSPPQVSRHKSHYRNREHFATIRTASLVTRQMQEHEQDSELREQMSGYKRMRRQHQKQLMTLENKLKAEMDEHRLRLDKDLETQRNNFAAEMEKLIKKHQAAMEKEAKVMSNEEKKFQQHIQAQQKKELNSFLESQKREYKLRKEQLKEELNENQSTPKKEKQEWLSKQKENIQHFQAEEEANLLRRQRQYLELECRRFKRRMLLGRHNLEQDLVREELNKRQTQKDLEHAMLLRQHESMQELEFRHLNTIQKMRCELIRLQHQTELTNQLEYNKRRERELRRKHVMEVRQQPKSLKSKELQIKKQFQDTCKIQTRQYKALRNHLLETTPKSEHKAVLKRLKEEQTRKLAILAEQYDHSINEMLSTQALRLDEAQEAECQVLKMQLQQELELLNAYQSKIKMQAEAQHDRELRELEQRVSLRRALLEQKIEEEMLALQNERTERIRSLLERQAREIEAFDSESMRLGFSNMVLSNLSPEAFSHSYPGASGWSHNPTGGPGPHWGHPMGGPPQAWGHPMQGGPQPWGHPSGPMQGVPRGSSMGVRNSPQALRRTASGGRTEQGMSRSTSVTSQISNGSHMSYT
The settings on record: at 1 µM.

Experiment [13] has as its target T2, Serine/threonine-protein kinase TAO1 (Homo sapiens). The settings on record: at 10 µM.
The target of experiment [14] is T3, Serine/threonine-protein kinase TAO2 (Homo sapiens) (UniProt Q9UL54).
T3 sequence (whole entry): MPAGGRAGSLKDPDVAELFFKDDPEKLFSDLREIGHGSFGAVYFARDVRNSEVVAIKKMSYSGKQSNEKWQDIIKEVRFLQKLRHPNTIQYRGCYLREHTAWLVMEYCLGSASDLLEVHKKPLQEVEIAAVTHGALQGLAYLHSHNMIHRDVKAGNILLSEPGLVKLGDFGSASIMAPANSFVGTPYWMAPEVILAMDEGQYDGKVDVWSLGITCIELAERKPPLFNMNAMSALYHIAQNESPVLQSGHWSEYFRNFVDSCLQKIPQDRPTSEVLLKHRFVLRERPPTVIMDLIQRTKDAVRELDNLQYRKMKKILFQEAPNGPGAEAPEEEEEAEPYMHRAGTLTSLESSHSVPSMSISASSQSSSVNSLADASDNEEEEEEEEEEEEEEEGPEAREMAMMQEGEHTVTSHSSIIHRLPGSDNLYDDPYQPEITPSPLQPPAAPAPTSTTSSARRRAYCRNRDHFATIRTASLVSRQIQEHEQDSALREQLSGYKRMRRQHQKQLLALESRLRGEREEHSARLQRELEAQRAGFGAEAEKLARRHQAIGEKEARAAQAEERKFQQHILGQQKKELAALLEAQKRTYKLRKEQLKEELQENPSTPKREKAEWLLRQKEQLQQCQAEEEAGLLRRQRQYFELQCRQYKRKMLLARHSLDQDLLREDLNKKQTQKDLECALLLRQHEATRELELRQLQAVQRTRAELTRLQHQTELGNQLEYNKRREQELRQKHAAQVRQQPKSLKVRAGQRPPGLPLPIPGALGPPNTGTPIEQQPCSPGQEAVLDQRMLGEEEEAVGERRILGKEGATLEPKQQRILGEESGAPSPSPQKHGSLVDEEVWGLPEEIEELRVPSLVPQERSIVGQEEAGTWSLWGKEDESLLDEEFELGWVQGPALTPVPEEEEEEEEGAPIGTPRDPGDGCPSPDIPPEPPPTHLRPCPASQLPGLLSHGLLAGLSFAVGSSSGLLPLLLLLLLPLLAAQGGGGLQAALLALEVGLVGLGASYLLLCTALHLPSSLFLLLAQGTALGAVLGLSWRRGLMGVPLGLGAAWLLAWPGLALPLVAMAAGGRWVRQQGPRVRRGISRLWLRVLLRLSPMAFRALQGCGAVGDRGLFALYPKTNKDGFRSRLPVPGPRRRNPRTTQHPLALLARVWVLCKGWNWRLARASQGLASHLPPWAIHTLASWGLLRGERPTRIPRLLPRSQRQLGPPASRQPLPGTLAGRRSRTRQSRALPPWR
The settings on record: at 1 µM.

The target in experiment [15] is T3, Serine/threonine-protein kinase TAO2 (Homo sapiens). The settings on record: at 10 µM.
For experiment [16], the target named is T4, Serine/threonine-protein kinase TAO3 (Homo sapiens) (UniProt Q9H2K8).
T4 sequence (whole entry): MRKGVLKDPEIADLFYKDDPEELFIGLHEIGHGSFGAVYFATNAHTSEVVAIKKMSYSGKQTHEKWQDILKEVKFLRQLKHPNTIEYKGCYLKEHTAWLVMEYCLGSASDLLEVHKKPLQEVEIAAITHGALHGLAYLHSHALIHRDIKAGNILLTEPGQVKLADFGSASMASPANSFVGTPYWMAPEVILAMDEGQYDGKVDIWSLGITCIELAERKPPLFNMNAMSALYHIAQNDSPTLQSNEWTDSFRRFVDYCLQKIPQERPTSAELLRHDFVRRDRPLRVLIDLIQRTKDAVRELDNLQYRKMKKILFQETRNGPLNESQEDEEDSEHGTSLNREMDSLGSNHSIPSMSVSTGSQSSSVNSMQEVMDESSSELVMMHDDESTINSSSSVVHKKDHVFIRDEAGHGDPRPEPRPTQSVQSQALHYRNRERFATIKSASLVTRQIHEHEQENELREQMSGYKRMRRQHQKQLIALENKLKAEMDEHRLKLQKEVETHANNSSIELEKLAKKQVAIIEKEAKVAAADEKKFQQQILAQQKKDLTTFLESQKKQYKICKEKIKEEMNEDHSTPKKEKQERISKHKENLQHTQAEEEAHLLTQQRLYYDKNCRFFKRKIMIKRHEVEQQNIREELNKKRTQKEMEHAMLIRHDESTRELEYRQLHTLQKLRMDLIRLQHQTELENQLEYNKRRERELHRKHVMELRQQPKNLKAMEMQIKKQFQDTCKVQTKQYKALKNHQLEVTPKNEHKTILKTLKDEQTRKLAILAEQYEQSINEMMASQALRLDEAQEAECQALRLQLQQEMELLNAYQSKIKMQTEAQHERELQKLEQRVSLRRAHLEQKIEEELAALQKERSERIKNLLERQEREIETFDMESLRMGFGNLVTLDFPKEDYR
The settings on record: at 1 µM.

Experiment [17] addresses T4, Serine/threonine-protein kinase TAO3 (Homo sapiens). The settings on record: at 10 µM.
The target in experiment [18] is T5, Serine/threonine-protein kinase TBK1 (Homo sapiens) (UniProt Q9UHD2).
T5 sequence (whole entry): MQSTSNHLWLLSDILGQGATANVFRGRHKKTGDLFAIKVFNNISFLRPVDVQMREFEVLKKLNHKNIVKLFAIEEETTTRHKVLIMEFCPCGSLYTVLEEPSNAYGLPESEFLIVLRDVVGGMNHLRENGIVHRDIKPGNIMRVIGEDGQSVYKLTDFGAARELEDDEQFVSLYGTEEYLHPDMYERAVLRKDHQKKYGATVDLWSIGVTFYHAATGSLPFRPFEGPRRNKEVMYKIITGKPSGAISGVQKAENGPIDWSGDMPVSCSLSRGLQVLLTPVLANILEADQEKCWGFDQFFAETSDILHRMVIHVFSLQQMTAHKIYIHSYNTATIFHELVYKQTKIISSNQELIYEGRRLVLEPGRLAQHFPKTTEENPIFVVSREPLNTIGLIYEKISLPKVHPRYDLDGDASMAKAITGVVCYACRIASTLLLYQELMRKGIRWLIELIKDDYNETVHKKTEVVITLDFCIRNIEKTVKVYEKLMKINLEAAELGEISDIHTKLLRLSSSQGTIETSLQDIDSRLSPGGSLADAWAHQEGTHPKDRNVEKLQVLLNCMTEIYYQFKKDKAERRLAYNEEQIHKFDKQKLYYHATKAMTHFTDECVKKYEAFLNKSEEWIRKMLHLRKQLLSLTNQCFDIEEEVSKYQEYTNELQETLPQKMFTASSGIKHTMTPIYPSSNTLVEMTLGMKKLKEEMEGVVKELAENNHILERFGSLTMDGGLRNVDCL
The settings on record: at 1 µM.

Experiment [19] addresses Tyrosine-protein kinase SYK (Homo sapiens) (UniProt P43405). The settings on record: at 1 µM.
Experiment [20] has the same target. The settings on record: at 10 µM.

SRSF protein kinase 1 (Homo sapiens), sequence (Q96SB4 whole entry): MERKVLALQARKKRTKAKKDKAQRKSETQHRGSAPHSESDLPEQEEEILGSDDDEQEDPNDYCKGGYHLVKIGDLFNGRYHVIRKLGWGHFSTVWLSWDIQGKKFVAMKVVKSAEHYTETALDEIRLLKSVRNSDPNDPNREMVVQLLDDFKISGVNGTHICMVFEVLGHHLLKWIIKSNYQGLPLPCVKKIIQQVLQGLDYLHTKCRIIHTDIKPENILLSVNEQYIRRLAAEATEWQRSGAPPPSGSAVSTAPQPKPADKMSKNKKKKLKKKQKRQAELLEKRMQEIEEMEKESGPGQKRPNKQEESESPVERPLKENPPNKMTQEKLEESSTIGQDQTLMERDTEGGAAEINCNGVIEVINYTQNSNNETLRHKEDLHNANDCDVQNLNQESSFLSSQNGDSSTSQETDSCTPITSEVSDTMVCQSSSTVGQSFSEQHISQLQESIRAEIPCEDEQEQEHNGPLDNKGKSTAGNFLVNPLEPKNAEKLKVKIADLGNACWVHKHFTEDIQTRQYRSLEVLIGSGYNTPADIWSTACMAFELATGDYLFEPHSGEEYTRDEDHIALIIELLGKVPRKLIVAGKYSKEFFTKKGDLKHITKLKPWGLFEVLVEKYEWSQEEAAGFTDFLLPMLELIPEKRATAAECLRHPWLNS
Serine/threonine-protein kinase 33 (Homo sapiens), sequence (Q9BYT3 whole entry, looked up): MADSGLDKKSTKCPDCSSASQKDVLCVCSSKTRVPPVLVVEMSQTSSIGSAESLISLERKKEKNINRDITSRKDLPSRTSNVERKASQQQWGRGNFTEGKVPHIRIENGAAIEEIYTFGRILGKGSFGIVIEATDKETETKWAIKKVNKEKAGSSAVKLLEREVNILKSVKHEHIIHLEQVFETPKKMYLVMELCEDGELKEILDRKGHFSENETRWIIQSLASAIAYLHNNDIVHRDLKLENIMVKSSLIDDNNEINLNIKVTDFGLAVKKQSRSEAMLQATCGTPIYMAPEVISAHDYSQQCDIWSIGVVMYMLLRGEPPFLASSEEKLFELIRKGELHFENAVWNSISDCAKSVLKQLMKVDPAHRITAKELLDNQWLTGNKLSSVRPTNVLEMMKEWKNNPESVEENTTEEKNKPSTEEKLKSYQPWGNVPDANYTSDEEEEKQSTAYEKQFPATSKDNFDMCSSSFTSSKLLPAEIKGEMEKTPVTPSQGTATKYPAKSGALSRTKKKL
Serine/threonine-protein kinase SIK1 (Homo sapiens), sequence (P57059 whole entry): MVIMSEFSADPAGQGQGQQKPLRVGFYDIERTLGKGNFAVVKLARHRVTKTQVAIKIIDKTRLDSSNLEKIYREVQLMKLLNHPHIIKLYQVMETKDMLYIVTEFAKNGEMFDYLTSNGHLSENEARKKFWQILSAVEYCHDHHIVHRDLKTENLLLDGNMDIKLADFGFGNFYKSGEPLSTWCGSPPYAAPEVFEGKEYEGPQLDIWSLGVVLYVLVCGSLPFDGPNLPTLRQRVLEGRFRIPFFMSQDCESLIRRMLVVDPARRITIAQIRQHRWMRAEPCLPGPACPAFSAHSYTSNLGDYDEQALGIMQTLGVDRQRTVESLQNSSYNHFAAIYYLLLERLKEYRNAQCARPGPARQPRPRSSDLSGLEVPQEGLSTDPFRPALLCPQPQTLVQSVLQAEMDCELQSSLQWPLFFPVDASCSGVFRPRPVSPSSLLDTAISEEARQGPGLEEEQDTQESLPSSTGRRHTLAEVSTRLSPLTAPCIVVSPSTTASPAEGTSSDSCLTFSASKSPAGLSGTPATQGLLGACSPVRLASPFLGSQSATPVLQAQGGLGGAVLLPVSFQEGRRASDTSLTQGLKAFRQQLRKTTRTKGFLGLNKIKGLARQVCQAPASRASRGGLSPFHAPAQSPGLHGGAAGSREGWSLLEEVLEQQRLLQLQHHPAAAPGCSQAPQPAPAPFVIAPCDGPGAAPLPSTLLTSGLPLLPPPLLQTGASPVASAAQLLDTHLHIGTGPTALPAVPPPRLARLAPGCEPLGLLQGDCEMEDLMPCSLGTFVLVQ

In the case of `Oc1c2ccccc2c2c3c(cccc13)N=N2`, the residual activity came to 48% in [1]; 98% in experiment [2]; 87% in experiment [3]; 97% in experiment [4]; 57% in experiment [5]; 61% in [6]. Moreover, the residual activity in [7] turned out to be 16%; in [8], 85%; in [9], 61%; in [10], 41%; in experiment [11], 19%; in experiment [12], 69%. Besides, the residual activity in experiment [13] was 25%; in experiment [14], 101%; in experiment [15], 69%; in experiment [16] it was 69%; in experiment [17] it was 27%; in experiment [18] it was 35%.

`O=C1Nc2ccccc2/C1=C1/Nc2ccccc2/C1=N\OCCC(O)CO` (stereo unspecified): the residual activity in experiment [1] came to 30%; in experiment [4], 80%; in [5] it was 38%; in experiment [6], 37%; in experiment [7], 7%; in experiment [9] it was 76%. Also, the residual activity in [19] worked out at 32%; in [20], 42%; in experiment [10], 36%; in experiment [11] it was 38%; in [13] it was 45%; in experiment [15], 70%. Besides, the residual activity in experiment [17] came to 71%; in [18], 9%.

Regarding `COc1ccc(OC)c2c(=S)c3ccccc3[nH]c12`, the residual activity in experiment [2] came to 91%; in experiment [3] it was 88%; in experiment [4] it was 97%; in experiment [5], 82%; in [6], 94%; in experiment [7], 77%. Also, the residual activity in experiment [8] came to 89%; in [9] it was 91%; in [19], 94%; in experiment [20], 96%; in experiment [10] it was 95%; in experiment [11] it was 81%. Besides, the residual activity came to 82% in experiment [12]; 91% in experiment [13]; 90% in experiment [14]; 87% in experiment [15]; 96% in experiment [16]; 90% in experiment [17]. The residual activity in experiment [18] was found to be 82%.
